Laboratory results reported in PubChem BioAssay AID463193 (University of Pittsburgh Molecular Library Screening Center, 2010).
Screen size: about 190,000 compounds; about 1,900 (1%) were called active.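 Rule for the calls: active = percentage of spot-positive cells more than 3 SD above its plate mean, without a fluorescence outlier flag or 80% toxicity; inconclusive = no clear call, values can overlap the other calls; inactive = the rest.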 This excerpt belongs to a sample that is enriched for actives.

Test: GFP-LC3 puncta formation changes – imaging, high-content, MEF GFP-LC3, primary screen (AID 463193);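 for % cells with GFP-LC3 spots: spot-positive cell cutoff set from DMSO-treated cells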;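 for toxicity: cell loss after 18 h compound exposure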
Conditions: autophagy, at 10 µM; % cells with GFP-LC3 spots: stronger effect = higher value; toxicity: measured here: cell loss, nuclei count
For CCOCCCNC(=O)C(NC(=O)c1ccccc1O)c1ccccc1 (stereo unspecified), the % cells with GFP-LC3 spots was 5.35% (inactive) and the toxicity was -34%. For O=C1/C(=C\c2cccnc2)CN(Cc2ccccc2)C/C1=C\c1cccnc1, the % cells with GFP-LC3 spots was 52.1% (active) and the toxicity was -17.6%. In the case of COc1cccc(CNC(=O)CCC2CCCN(C(=O)c3cc(C)[nH]n3)C2)c1 (stereo unspecified), the % cells with GFP-LC3 spots is reported as 0.272% (inactive) and the toxicity is reported as -19.2%. In the case of Nc1ccc(Nc2ccccc2)cc1, the % cells with GFP-LC3 spots is reported as 3.14% (inactive) and the toxicity is reported as 23.3%. With Cc1ccccc1Cn1nc(C)c(NC(=O)C(F)(F)F)c1C the % cells with GFP-LC3 spots was 25.2% (inactive) and the toxicity was -15.5%. For Cc1ccc(OCC(=O)Nc2ccc(-c3nc4ncccc4o3)cc2)cc1, the % cells with GFP-LC3 spots was 13.3% (inactive) and the toxicity was -0.528%. With COc1cc(/C=N\Nc2ccc([N+](=O)[O-])cn2)ccc1OCC(=O)O the % cells with GFP-LC3 spots was 1.45% (inactive) and the toxicity was -6.18%. For CC1CCc2sc(C(=O)N/N=C/C3CCCCC3)cc2C1 (stereo unspecified), the % cells with GFP-LC3 spots was 20.3% (active) and the toxicity was -2.28%. In the case of COc1ccc(C)c(Cn2c(-c3nonc3N)nc3ccccc32)c1, the % cells with GFP-LC3 spots is reported as 25% (active) and the toxicity is reported as 49.2%. With Cc1cccc(Cn2cnc3c(N)c(C)c(C)cc32)c1 the % cells with GFP-LC3 spots was 1.71% (inactive) and the toxicity was 1.99%. For N=c1c2c(-c3ccccc3)c(-c3ccccc3)oc2ncn1Cc1ccco1, the % cells with GFP-LC3 spots was 5.09% (inactive) and the toxicity was -0.176%. With CN(c1ccc2nc3ccccc3c(=O)n2n1)C1CCCCC1 the % cells with GFP-LC3 spots was 14.8% (inactive) and the toxicity was 11.6%. For Nc1nc(SCC(=O)N2CCN(S(=O)(=O)c3ccc(Cl)cc3)CC2)n[nH]1, the % cells with GFP-LC3 spots was 1.97% (inactive) and the toxicity was -0.836%. In the case of COc1ccc(C(c2nnnn2Cc2cccs2)N2CCN(c3ccccc3)CC2)cc1OC (stereo unspecified), the % cells with GFP-LC3 spots is reported as 10.1% (active) and the toxicity is reported as 46.3%. With Cc1ccccc1OCC(=O)Nc1nc(C)c(C(=O)N(C)C)s1 the % cells with GFP-LC3 spots was 28.3% (inactive) and the toxicity was -9.79%. For O=c1[nH]c(=S)[nH]c2[nH]c(=S)[nH]c12, the % cells with GFP-LC3 spots was 16.3% (inactive) and the toxicity was 14.2%. For N#Cc1ccsc1NC(=O)CN1CCN(S(=O)(=O)c2cc(Cl)ccc2Cl)CC1, the % cells with GFP-LC3 spots was 7.41% (inactive) and the toxicity was 41.3%. For COc1cc(N=Cc2c(O)[nH]c3ccccc23)cc(OC)c1OC, the % cells with GFP-LC3 spots was 1.9% (inactive) and the toxicity was 14.8%. For O=C(Nc1cccc(F)c1)c1ccc(S(=O)(=O)N2CCCC2)cc1, the % cells with GFP-LC3 spots was 2.96% (inactive) and the toxicity was -0.834%. With Cc1ccc(C2CC(c3cccc(C)c3)n3nc(N)nc3N2)cc1 (stereo unspecified) the % cells with GFP-LC3 spots was 4.2% (inactive) and the toxicity was 10.4%. In the case of CCOc1ccc2c(c1)cc(CN(C(=O)CC)C1CCCCC1)c1nnnn12, the % cells with GFP-LC3 spots is reported as 5.66% (inactive) and the toxicity is reported as 13.7%. For COC(=O)NNC1=CC(=O)CC(C)(C)C1, the % cells with GFP-LC3 spots was 0.796% (inactive) and the toxicity was -6.02%. In the case of CCN(CC)C(=O)CN(c1cccc([N+](=O)[O-])c1)S(=O)(=O)c1ccccc1, the % cells with GFP-LC3 spots is reported as 0.147% (inactive) and the toxicity is reported as 2.32%. With O=C(c1ccc2ccccc2n1)N1CCN(c2ccccc2Cl)CC1 the % cells with GFP-LC3 spots was 4.83% (inactive) and the toxicity was -5.94%. In the case of O=C(CSc1ncnc2c1nnn2Cc1ccc(F)cc1)NC1CCCC1, the % cells with GFP-LC3 spots is reported as 19.5% (inactive) and the toxicity is reported as 3.4%. In the case of COC(=O)COc1ccc(C2NC(=O)NC(C)=C2C(=O)NCc2ccccc2)cc1OC (stereo unspecified), the % cells with GFP-LC3 spots is reported as 0.797% (inactive) and the toxicity is reported as 20.4%. With N#C/C(=C/c1ccc(N2CCCCC2)o1)C(=O)NCCc1c[nH]c2ccccc12 the % cells with GFP-LC3 spots was 95% (active) and the toxicity was -16.4%. With Cc1cccc2cc3c(N)c(C(=O)N4CCCc5ccccc54)sc3nc12 the % cells with GFP-LC3 spots was 34.9% (active) and the toxicity was 33.8%. For CCCCN1C(=O)/C(=C2/C=CC=CN2C)SC1=S, the % cells with GFP-LC3 spots was 2.78% (inactive) and the toxicity was -16.3%. For Nc1nonc1-c1nc2ccccc2n1Cc1ccc(F)cc1, the % cells with GFP-LC3 spots was 17.1% (inactive) and the toxicity was 0.606%. In the case of O=C(CSc1nc(-c2ccco2)cc(C(F)(F)F)n1)NCc1cccs1, the % cells with GFP-LC3 spots is reported as 11.9% (active) and the toxicity is reported as 19.8%. With CCCOc1ccc(N/C=C/C(=O)C(C)(C)C)cc1 the % cells with GFP-LC3 spots was 0.722% (inactive) and the toxicity was -6.8%. For O=C(NC1CCCCC1)C1CCCN(S(=O)(=O)c2ccc(Br)s2)C1 (stereo unspecified), the % cells with GFP-LC3 spots was 0.705% (inactive) and the toxicity was 2.95%. With CC(=O)n1c(C=Nc2ccccc2)c(O)c2ccccc21 the % cells with GFP-LC3 spots was 6.01% (inactive) and the toxicity was -16%. For O=C(N/N=C/c1coc2ccccc2c1=O)c1cc2ccccc2o1, the % cells with GFP-LC3 spots was 23.9% (inactive) and the toxicity was 5.54%. For O=C(/C=C/c1ccc(F)cc1)Nc1cccc(S(=O)(=O)Nc2cccc(C(F)(F)F)c2)c1, the % cells with GFP-LC3 spots was 3.21% (inactive) and the toxicity was 11.4%. For CC(=O)NC1=NN(C(C)=O)C(C)(CCS(=O)(=O)c2ccc(Cl)c(Cl)c2)S1 (stereo unspecified), the % cells with GFP-LC3 spots was 9.23% (inactive) and the toxicity was 11.3%. For COc1ccccc1C(c1nnnn1CC1CCCO1)N1CCN(c2ccccc2)CC1 (stereo unspecified), the % cells with GFP-LC3 spots was 0.609% (inactive) and the toxicity was -7.4%. For COc1ccc(CC(=O)Nc2ccc(-c3nnc(-c4ccc(C)cc4)o3)cc2)cc1, the % cells with GFP-LC3 spots was 39.9% (active) and the toxicity was 9.61%. For COc1ccc(OC)c(C(=O)c2ccc(C(=O)N3CCN(Cc4csc(C)n4)CC3)cc2)c1, the % cells with GFP-LC3 spots was 1.64% (inactive) and the toxicity was 6.76%. For CC(C)OC(=O)C(C#N)c1nc2ccccc2nc1N1CCN(Cc2ccccc2)CC1 (stereo unspecified), the % cells with GFP-LC3 spots was 41.3% (active) and the toxicity was 2.68%. In the case of O=C(NCC(=O)N(CC1CCCO1)C(C(=O)NC1CCCCC1)c1ccccc1)c1ccco1 (stereo unspecified), the % cells with GFP-LC3 spots is reported as 0.515% (inactive) and the toxicity is reported as -9.95%. With CCCc1[nH]nc2c1C(c1ccc(Br)s1)C(C#N)=C(N)O2 (stereo unspecified) the % cells with GFP-LC3 spots was 13.3% (active) and the toxicity was 8.15%.
